# Bioassay records as filed in PubChem.
# Shown are actives, neighbours in structure and some others; about 4.5% of the full set was active somewhere.
# HDAC3 inhib: human HDAC3 inhibition. 320,000 compounds, 0.15% hits. inhibition, % at 8.3 µM. recombinant HDAC3, fluorogenic peptide/trypsin coupled, fluorescence; in the data active = inhibition above about 26%, passing the limit was not always enough; inconclusive = no clear call, values can overlap the other calls
# Rtt109 HAT inh: C. albicans Rtt109 histone acetyltransferase inhibition. inhibition, % at 34.9 µM. Q5AAJ8. 330,000 compounds, 0.16% hits. purified Rtt109/Vps75, ThioGlo CoA-SH fluorescence, 4 h;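 active = inhibition of at least 50% in every replicate; inconclusive = best replicate reaches 50% inhibition but some replicates fall short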
# Efflux pump mplx: inhibitors of Candida antifungal efflux pumps expressed in yeast; inhibition, % at 10 µM; S. cerevisiae Candida pump triplex, Nile Red efflux; 330,000 compounds, 0.44% hits;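 active = plate passing quality check with inhibition over a set limit, or well fluorescence over plate mean plus 4 SD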;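 note: Nile Red retained in pooled yeast measured as flow cytometry median fluorescence; 0% = buffer negative control and 100% = Enniatin B positive control; higher means more Nile Red kept so more efflux inhibition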
# Rce1 inh: inhibitors of yeast Ras-converting enzyme; yeast membranes, quenched prenylated peptide cleavage fluorescence; calls only; 290,000 compounds, 0.27% hits; AID 2563;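 active = fall in fluorescence gain of 50% or more versus controls, with final raw signal at or below 3038400; inconclusive = same 50% fall but final raw signal above 3038400; inactive = fall in fluorescence gain under 50%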;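 note: plate controls were neutral control wells for no effect and wells lacking membranes for full effect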
# ALR inh: human ALR oxidase inhibition via reduced H2O2. AID 485317. purified ALR, DTT oxidation, H2O2 HRP-luminol luminescence. inhibition, % (test concentration not listed). 290,000 compounds, 3.8% hits. P55789;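 active = mean replicate inhibition above about 79%, with every replicate also reaching it, limit read from the data; inconclusive = only one of the two criteria met; inactive = mean below limit and not every replicate reaching it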
# GRK2 inh: human GRK2 inhibition via aptamer displacement; bead flow cytometry, FAM-aptamer displacement from GRK2; inhibition of aptamer binding, % at 10 µM; 330,000 compounds, 0.59% hits; AID 488847;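 active = inhibition of aptamer binding above 40%, roughly 3 SD of noise, on plates passing a quality check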;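 note: median bead fluorescence of bound FAM aptamer so fluorescent compounds give negative values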
# Target sequence (P25098 whole entry, looked up): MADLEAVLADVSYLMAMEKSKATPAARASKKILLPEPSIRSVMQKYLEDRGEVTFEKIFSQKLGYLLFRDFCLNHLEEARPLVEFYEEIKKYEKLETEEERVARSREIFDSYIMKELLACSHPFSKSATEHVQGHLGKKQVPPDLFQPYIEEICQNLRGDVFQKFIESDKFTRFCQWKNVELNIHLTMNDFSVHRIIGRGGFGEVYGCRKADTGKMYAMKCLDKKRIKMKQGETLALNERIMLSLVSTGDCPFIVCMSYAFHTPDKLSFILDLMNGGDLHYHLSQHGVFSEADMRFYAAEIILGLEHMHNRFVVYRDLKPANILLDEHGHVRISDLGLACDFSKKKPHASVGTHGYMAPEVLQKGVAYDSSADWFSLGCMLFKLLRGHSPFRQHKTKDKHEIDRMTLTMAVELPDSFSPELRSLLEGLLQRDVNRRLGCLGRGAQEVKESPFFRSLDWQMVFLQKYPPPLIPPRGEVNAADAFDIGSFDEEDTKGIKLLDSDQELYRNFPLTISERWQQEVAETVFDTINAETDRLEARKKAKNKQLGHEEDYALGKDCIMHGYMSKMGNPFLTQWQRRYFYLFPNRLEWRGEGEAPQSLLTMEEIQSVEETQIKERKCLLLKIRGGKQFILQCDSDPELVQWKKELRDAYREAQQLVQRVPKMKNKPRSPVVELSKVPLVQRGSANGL
# * marks the source's active call; other numbers are inactive results; i = inactive; u = inconclusive; x = no result given; + = active, no number.
SMILES,HDAC3 inhib,Rtt109 HAT inh,Efflux pump mplx,Rce1 inh,ALR inh,GRK2 inh
CC(CCc1ccccc1)NC(=O)CN1CCN(c2ccccc2)CC1 (centres undefined),5,6,0,i,99*,11
O=[N+]([O-])c1ccc(S(=O)(=O)c2ccccc2)nc1,1,-2,2,i,98*,2
COc1ccc(/C=C2\N=C3CCCCCN3C2=O)cc1OC,0,3,0,i,-36,0
O=C(NCc1ccco1)c1ccc(Oc2ccccc2)cc1,6,2,0,x,90*,0
Cn1c(=O)c2c(nc(C3CC4C5CCC(C5)C4C3)n2C)n(C)c1=O (centres undefined),x,6,x,x,x,x
CCOc1cc(N2CCOCC2)c(OCC)cc1NC(=O)c1ccc(S(=O)(=O)N2CC(C)OC(C)C2)cc1 (centres undefined),x,-3,x,x,x,x
N#Cc1ccc(CN2C(=O)NC3(CCCCCC3)C2=O)cc1,2,-7,0,x,-3,1
COCCCn1c(=O)/c(=C\c2cccc(OC)c2OC)s/c1=C(/C#N)C(=O)Nc1ccc(C(=O)O)cc1,12,12,0,i,98*,0
COc1ccccc1N=c1oc2cc(O)ccc2cc1C(N)=O,-81,-3,0,u,x,3
O=S(=O)(c1ccc(N2CCC(c3ccc(Cl)cc3)=N2)cc1)N(CCO)CCO,9,-394,0,i,98*,5
C/C(CC(=O)Nc1cccc2c1CCCC2)=N\NC=O,3,-9,0,i,-1,7
Cc1cc(C)cc(NC(=O)CCN2CCCC2)c1,4,3,0,i,-4,0
N#Cc1c(Nc2ccccc2C(F)(F)F)s[nH]c1=O,2,x,0,i,13,3
Cc1ccc(S(=O)(=O)CCC(=O)Nc2ccccc2C)cc1,-3,4,0,i,-2,0
Cc1cc(O)c(C=O)c2c1C(=O)Oc1c(CO)c(O)c3c(c1O2)C(O)OC3=O (centres undefined),4,1,0,x,99*,72*
CN1CC(C(=O)O)Cc2c1ccc1ccccc21 (centres undefined),-62,-5,0,+,37,3
Cc1ncc(CO)c(CNc2ccc(-c3nc4ccccc4[nH]3)cc2)c1O,-13,-4,0,i,98*,0
O=C(c1ccc([N+](=O)[O-])cc1)N1CCN(c2cccc3[nH]ccc23)CC1,-6,-6,0,i,99*,0
CC(C)n1c(-c2ccc(C(C)(C)C)cc2)n[nH]c1=S,2,6,0,i,82*,0
CC(C)NC(=O)COc1nncc2ccccc12,-2,x,0,i,100*,1
CC(C(=O)N1CCc2ccccc21)N(C)CC(=O)Nc1cccc(F)c1 (centres undefined),7,2,0,x,x,0
O=C(NCC(c1ccc(F)cc1)N1CCOCC1)c1ccc([N+](=O)[O-])o1 (centres undefined),6,2,0,x,-41,3
Cc1ccc(NC(=O)CSc2nc(N)cc(=O)[nH]2)cc1Cl,0,-2,0,i,95*,0
O=C1CCC/C(=N/NC(=O)c2ccc(NS(=O)(=O)c3cccs3)cc2)C1,0,2,0,i,82*,2
CCCCOCCCNC(=O)N[C@H](C(=O)OC)C(C)CC (some centres undefined),-5,0,0,i,-2,1
SMILES,HDAC3 inhib,Rtt109 HAT inh,Efflux pump mplx,Rce1 inh,ALR inh,GRK2 inh
O=C(CN1C(=O)CSc2ccc(S(=O)(=O)N3CCOCC3)cc21)NCCCN1CCCCC1,-3,-4,0,i,0,0
COc1ccc(S(=O)(=O)Nc2ccc3c(c2)OCCO3)cc1OC,0,10,0,i,-9,2
CCOC(=O)C1CCN(Cc2c(F)cccc2Cl)CC1,u,8,0,i,98*,0
COc1cc(/C=C/C(=O)OCC(=O)N2CCC(Cc3ccccc3)CC2)ccc1O,1,3,0,i,41,36
CCn1c(SCC(=O)Nc2nc(C)c(C)s2)nnc1-c1cccs1,0,0,0,i,6,0
O=C(Nc1ccc2c(c1)OCCO2)c1ccccc1,2,-1,0,i,3,0
O=C(O)CCc1ccc(-c2cccs2)n1NC(=O)c1ccccc1Br,-6,1,0,i,99*,1
CC(=O)OCC1CC(COC(C)=O)C(COC(C)=O)CC1COC(C)=O (centres undefined),x,-1,x,x,x,x
Cc1ccccc1C(=O)N1CCN(c2ccccn2)CC1,-14,-20,0,i,-6,45*
OCCNCC(O)CN1c2ccccc2Sc2ccccc21 (centres undefined),-1,3,0,i,99*,0
O=S(=O)(Nc1ccc(N2CCOCC2)cc1)c1cccs1,-4,-3,0,i,98*,1
O=C(COc1cccc(Cl)c1Cl)NC1CC1,-1,-3,0,x,x,0
CCOc1ccc(/C=C2/Sc3ccc(C(=O)N4CCOCC4)cc3N(C)C2=O)cc1OC,11,3,0,i,-7,0
COc1ccccc1NC(=O)CSC1=NC(=O)C(NC(C)=O)C(=O)N1 (centres undefined),-1,5,0,i,x,0
COc1ccc(OC)c(NC(=O)COC(=O)C2CCCCC2)c1,0,7,0,x,x,2
Cc1c(-c2cccc(Cl)c2)nc2ccccc2c1C(=O)NC1CC1,5,-5,0,i,-18,0
CNC(=O)COC(=O)c1ccc(NC(=O)CC#N)cc1,3,-1,0,i,98*,1
CN(C)S(=O)(=O)c1ccc(NC(=O)Cc2ccc(S(=O)(=O)N3CCOCC3)s2)cc1,2,-4,0,i,-8,3
CC(NC(=O)C(=O)N1CCCCC1)C(c1cccs1)N1CCN(c2ccccc2)CC1 (centres undefined),1,0,0,i,99*,2
CCOC(=O)c1c(NC(=S)Nc2ccccc2)sc2c1CCN(CC)C2,5,2,0,i,87*,2
NNc1nc2ccc(Cl)cc2s1,x,-1,0,i,x,1
Cc1ccc(N2CC(=O)N(NC(=O)CN3CCN(c4ccccc4)CC3)CC2=O)cc1,-2,-2,0,i,85*,0
Cc1ccc2nc(SCC(=O)Nc3ccc(C)c([N+](=O)[O-])c3)[nH]c2c1,2,13,0,i,87*,4
COc1cc(/C=N/Nc2nc3ccccc3[nH]c2=O)ccc1O,6,4,0,i,99*,0
O=C(O)c1cccc(S(=O)(=O)Nc2ccc(N3CCCCC3)cc2)c1,-1,-2,0,x,99*,0
